Assay outcomes deposited in PubChem BioAssay by The Scripps Research Institute Molecular Screening Center.
In the library only some 3.4% were active in any assay of this set; here they are far more common.
ADAM17 inh – ADAM17 inhibition, QFRET primary screen. 370,000 compounds, 0.83% hits. inhibition, % at 6.95 µM. AID 720648. recombinant ADAM17, EDANS/DABCYL FRET peptide cleavage. P78536;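 active = inhibition above the mean of compounds lying between control limits plus 3 SD, set per campaign, cut at about 8.5% in these data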;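 note: 0% = DMSO-only wells as the low control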
Target sequence (P78536 215-824 limits assumed): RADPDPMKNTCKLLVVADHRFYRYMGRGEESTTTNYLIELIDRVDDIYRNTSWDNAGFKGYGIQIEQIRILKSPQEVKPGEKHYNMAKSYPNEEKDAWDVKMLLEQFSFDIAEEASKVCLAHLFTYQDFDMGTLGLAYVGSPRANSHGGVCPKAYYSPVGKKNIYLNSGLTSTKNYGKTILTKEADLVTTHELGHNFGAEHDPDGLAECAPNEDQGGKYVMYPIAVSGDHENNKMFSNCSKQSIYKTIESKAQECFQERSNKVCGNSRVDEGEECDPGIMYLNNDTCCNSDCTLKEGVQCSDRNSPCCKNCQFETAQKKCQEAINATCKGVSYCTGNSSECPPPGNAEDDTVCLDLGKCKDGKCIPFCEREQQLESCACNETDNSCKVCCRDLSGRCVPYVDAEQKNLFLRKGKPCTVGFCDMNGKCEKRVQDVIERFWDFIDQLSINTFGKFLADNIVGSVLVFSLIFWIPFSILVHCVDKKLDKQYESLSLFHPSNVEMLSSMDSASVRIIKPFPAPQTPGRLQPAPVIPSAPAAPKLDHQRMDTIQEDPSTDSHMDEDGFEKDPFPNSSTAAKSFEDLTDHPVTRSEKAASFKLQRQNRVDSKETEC
PLC-beta3 inh – blocks human PLC-beta3 enzyme activity. Q01970. inhibition, % at 12.2 µM. 370,000 compounds, 0.18% hits. Purified PLC-beta3, fluorogenic substrate, fluorescence; in the data active = inhibition above about 11%;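 note: 0% = median of compound wells on plate and 100% = full blocker control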
ADAM10 inh – inhibits human ADAM10. recombinant ADAM10, EDANS/DABCYL FRET peptide cleavage, 3 h. O14672. inhibition, % at 7 µM. 370,000 compounds, 0.62% hits;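 active = inhibition above a per-campaign cutoff equal to the mean of compounds falling between control-based bounds plus 3 SD, cut at about 20% in these data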;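 note: 0% = DMSO wells while the 100% control is not disclosed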
KLK7 zymogen act – proKLK7 (human) activation, primary screen; purified proKLK7, EDANS-DABCYL substrate fluorescence; 100% is mature enzyme control, 0% vehicle; activation, % at 7 µM; 370,000 compounds, 0.9% hits; P49862;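 active = activation above the mean of all tested compounds plus 3 SD, computed per campaign excluding outliers beyond control limits, cut at about 13% in these data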
PLC-gamma1 inh – inhibitors of human phospholipase C gamma1 | purified PLC-gamma1, fluorogenic substrate, fluorescence | inhibition, % at 12.2 µM | 370,000 compounds, 0.84% hits | AID 720700; in the data active = inhibition above about 9.5%
HGIII-sPLA2 inh – Blocks human group III sPLA2 activity; Q9NZ20; QFRET BODIPY PC-A2 liposome hydrolysis, fluorescence; inhibition, % at 12.2 µM; 370,000 compounds, 0.56% hits;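 active = inhibition above mean plus 3 SD of compounds lying within the high and low control bounds, cut at about 19% in these data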;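 note: 0% = median of test compound wells and 100% = no enzyme DMSO wells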
proKLK7 act conf – confirmation of human kallikrein-7 zymogen activators | activation, % at 7 µM | purified proKLK7, EDANS-DABCYL substrate fluorescence; scaled: vehicle 0, mature enzyme 100 | AID 686949 | 3,200 compounds, 68% hits | shares compounds with KLK7 zymogen act;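 active = activation, as change over the incubation, above the mean of all tested compounds plus 3 SD, cut at about 13% in these data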
EDANS-DABCYL int – fluorescence interference counter-screen for KLK7 activators; 3,200 compounds, 80% hits; shares compounds with KLK7 zymogen act; activation, % at 7 µM; EDANS-DABCYL substrate fluorescence interference, no enzyme, 4 h; solvent 0%, active enzyme control 100%; AID 686952;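 active = activation above the all-compound mean plus 3 SD, ignoring values outside control-based bounds, cut at about 4.8% in these data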;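 note: value is the 4 h activation minus the activation read at time zero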
ADAM10 confirm – human ADAM10 inhibition, confirmation | 2,100 compounds, 1% hits | shares compounds with ADAM10 inh | ADAM10 QFRET peptide cleavage, EDANS fluorescence | inhibition, % at 6.95 µM;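 active = inhibition above about 20% chosen separately for each screening run, limit read from the data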;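 note: 0% = DMSO wells and 100% = marimastat wells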
ADAM17 counter – ADAM17 inhibition, counter-screen for ADAM10 exosite hits | inhibition, % at 6.95 µM | shares compounds with ADAM10 inh | ADAM17 QFRET peptide cleavage, EDANS fluorescence | AID 743214 | 2,100 compounds, 0.5% hits;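 active = mean triplicate inhibition above the solvent-only control wells' mean plus 3 SD, cut at about 12% in these data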;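 note: 0% = DMSO wells and 100% = marimastat wells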
ADAM10 ctr – inhibits human ADAM10 in ADAM17 exosite counter-screen | shares compounds with ADAM17 inh | recombinant ADAM10, EDANS/DABCYL FRET peptide cleavage, 3 h | inhibition, % at 6.95 µM | 2,900 compounds, 47% hits | AID 743256;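 active = mean inhibition over the triplicate runs exceeds the activity threshold set in the earlier primary screen, cut at about 20% in these data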;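 note: 0% = DMSO wells and 100% = marimastat wells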
ADAM17 confirm – human ADAM17 inhibition, confirmation; 2,900 compounds, 65% hits; shares compounds with ADAM17 inh; recombinant ADAM17, EDANS/DABCYL QFRET peptide cleavage; AID 743257; inhibition, % at 6.95 µM;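 active = mean inhibition across replicates above the hit cutoff set in the primary screen, cut at about 8.5% in these data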;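 note: 0% = DMSO wells and 100% = marimastat wells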
sPLA2 confirm – human GIII-sPLA2 inhibition, confirmation; shares compounds with HGIII-sPLA2 inh; recombinant hGIII-sPLA2, BODIPY PC-A2 QFRET fluorescence; inhibition, % at 12.2 µM; 2,000 compounds, 34% hits; AID 743280;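 active = mean inhibition across triplicates above the hit cutoff set in the earlier primary screen, cut at about 19% in these data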;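 note: 0% = enzyme with DMSO and 100% = DMSO wells lacking enzyme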
535nm interf – optically interferes with 535nm fluorescence in sPLA2 counter-screen; shares compounds with HGIII-sPLA2 inh; BODIPY FL product fluorescence interference, QFRET; inhibition, % at 12.2 µM; 2,000 compounds, 8.5% hits; AID 743282;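 active = average inhibition above the solvent-only control mean plus 3 SD, cut at about 6% in these data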;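 note: 0% = DMSO with substrate plus product and 100% = DMSO with substrate alone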
* = called active by the depositor; i = inactive; nt = no result shown.

SMILES	ADAM17 inh	PLC-beta3 inh	ADAM10 inh	KLK7 zymogen act	PLC-gamma1 inh	HGIII-sPLA2 inh	others
CCCNC(=O)COC(=O)c1cc2c(=O)n3ccccc3nc2s1	-345	-351	i	20*	-293	19*	proKLK7 act conf=73*;EDANS-DABCYL int=86*;sPLA2 confirm=-4;535nm interf=-4
COc1ccc(C(C)(C)C)cc1NC(=O)Nc1ccc2c(c1)OCO2	10*	2	24*	0	3	0	ADAM10 confirm=5;ADAM17 counter=2;ADAM10 ctr=41*;ADAM17 confirm=24*
COc1cccc(/C=C/C(=O)c2cccc([N+](=O)[O-])c2)c1	0	-13	5	-1	2	-2
CCCCn1c(N)c(N(CCC(C)C)C(=O)COC(=O)c2ccccc2)c(=O)[nH]c1=O	-1	3	-9	0	-1	1
O=C(Nc1nc(-c2ccccc2)cs1)c1ccc(S(=O)(=O)N2CCc3ccccc32)cc1	9.7*	-59	13	14*	-38	-17	proKLK7 act conf=0;EDANS-DABCYL int=-2;ADAM10 ctr=10;ADAM17 confirm=9.7*
CCCCCc1ccc(-c2n[nH]c(=O)c3ccccc23)cc1	-4	-6	-7	0	2	13
CCOC(=O)C1=C(CSc2nc(-c3ccncc3)ccc2C#N)OC(N)=C(C#N)C1c1ccc(OC)cc1 (stereo not given)	-17	-479	-41	26*	-418	-4	proKLK7 act conf=67*;EDANS-DABCYL int=66*
Nc1ccc(N=Nc2ccccc2O)c(N)c1	-14	-60	-59	40*	-40	21*	proKLK7 act conf=101*;EDANS-DABCYL int=99*;sPLA2 confirm=56*;535nm interf=21*
COC(=O)[C@]12C[C@H](CC(=O)NCCC(C)C)C(=O)N(Cc3ccc4c(c3)OCO4)C1=C[C@H](C(C)C)O[C@@H]2C1CC1	5	0	14	0	0	-8
CCN1C(=O)[C@H]2[C@@H](c3ccc(-c4ccccc4)cc3)N[C@@](C)(C(=O)OC)[C@H]2C1=O	-4	1	8	1	0	8
CNC(=O)CCc1[nH]c2ccccc2c1Sc1ccccc1	9.1*	5	20*	1	8	-16	ADAM10 confirm=1;ADAM17 counter=0;ADAM10 ctr=4;ADAM17 confirm=3
CC(=O)Nc1ccc(NC(=O)c2ccc(S(=O)(=O)N(C)c3ccccc3)cc2)cc1	0	-3	-2	8	2	-3
O=C(CCN1CCN(Cc2ccccc2)CC1)Nc1ccc(OCc2ccccc2)cc1	2	7	21*	0	7	-24	ADAM10 confirm=4;ADAM17 counter=1
CC(=O)Nc1c(OC(C)=O)ccc2c(C)cc(=O)oc12	i	i	i	175*	i	5	proKLK7 act conf=489*;EDANS-DABCYL int=515*
CCOC(=O)C1=C(CSc2nc(CC)c(C)cc2C#N)OC(N)=C(C#N)C1c1ccc(OC)cc1 (stereo not given)	-28	-204	-122	5	-184	-15
COc1ccc(NC(=O)COC(=O)c2c3c(nc4ccccc24)CCCC3)cc1Cl	12*	3	23*	0	7	-35	ADAM10 confirm=4;ADAM17 counter=3;ADAM10 ctr=30*;ADAM17 confirm=19*
O=C(N/N=C/c1cc(Cl)cc(Cl)c1O)c1ccncc1	0	-324	-2	-16	-237	-19
O=C(CSc1nnc(Nc2ccccc2F)s1)c1cc2ccccc2o1	1	-13	6	0	-9	-22
Cc1ccccc1N=C(NOCc1ccc(Cl)cc1Cl)c1nonc1N	9.6*	-2	20*	1	2	-11	ADAM10 confirm=14;ADAM17 counter=3;ADAM10 ctr=33*;ADAM17 confirm=24*
COc1ccc(CN2C[C@@H](CO)O[C@@H](n3cnc4c(N5CCN(c6ccccc6)CC5)ncnc43)C2)cc1	1	-9	3	1	5	-11
COC(C(=O)Nc1ccc(S(=O)(=O)Nc2ccc(F)cc2)cc1)c1ccccc1 (stereo not given)	6	4	5	0	3	-53
Cc1cccn2c(=O)c3cc(S(=O)(=O)c4ccccc4)c(=N)n(Cc4ccco4)c3nc12	-89	-159	-226	-6	-105	7
O=Nc1c(O)[nH]c2c(F)cccc12	-2	3	2	-1	-2	-22
CCCCCCCCN1C(=O)[C@@H](CC(=O)N2CCN(C(=O)C3CC3)CC2)C[C@@]2(C(=O)OC)C1=C[C@H](COCc1ccccc1)O[C@@H]2C	-1	1	6	1	-1	-21
C=CCN1C(=O)[C@@H](CC(=O)N2CCOCC2)[C@]2(C(=O)OC)CCCCC=C12	1	-2	1	0	2	9
SMILES	ADAM17 inh	PLC-beta3 inh	ADAM10 inh	KLK7 zymogen act	PLC-gamma1 inh	HGIII-sPLA2 inh	others
COc1cc(Cn2c3ccc(NC(=O)CCc4cccnc4)cc3c(=O)n2C)ccc1F	-460	-344	i	16*	-265	8	proKLK7 act conf=7;EDANS-DABCYL int=7.6*
CC(C)CC1=NN2C(=N)/C(=C\c3coc4ccccc4c3=O)C(=O)N=C2S1	-39	-205	-112	24*	-180	-5	proKLK7 act conf=24*;EDANS-DABCYL int=23*
C[C@H]1/C=C/CC(=O)N[C@@H](c2ccccc2)[C@@H](C)/C=C/CC(=O)N[C@H]1c1ccccc1	2	-2	3	0	0	-1
COC(=O)c1sccc1NC(=O)CSc1ccccc1NS(=O)(=O)c1ccc(Br)cc1	11*	-2	21*	1	3	-77	ADAM10 confirm=3;ADAM17 counter=2;ADAM10 ctr=10;ADAM17 confirm=6
Cc1ccc(C2C3CSCC=C3C(C#N)=C(N)C2(C#N)C#N)cc1 (stereo not given)	-36	-94	-93	6	-80	-8
O=C(NCc1ccc(OC(F)(F)F)cc1)C1CC(c2c(Cl)cccc2Cl)=NO1 (stereo not given)	9.5*	6	21*	0	3	-8	ADAM10 confirm=2;ADAM17 counter=0;ADAM10 ctr=24*;ADAM17 confirm=13*
O=c1cc(NS(=O)(=O)c2ccccc2)nc(SCc2ccc(Cl)cc2)[nH]1	11*	5	20*	0	4	-20	ADAM10 confirm=10;ADAM17 counter=3;ADAM10 ctr=25*;ADAM17 confirm=14*
COc1cc2c(cc1OC)[C@](C)(c1ccccc1)C[C@@H]2NCC=C(C)C	0	2	-6	0	2	-17
O=C(COC(=O)c1cc(-c2ccco2)nc2ccccc12)NCc1ccccc1	-7	-132	-48	22*	-97	1	proKLK7 act conf=51*;EDANS-DABCYL int=55*
